Six molecules from PubChem BioAssay (NCATS) can be followed below.

Where “and” joins values, the source holds several entries; their conditions need not be identical. Equal values may be shown once. Results filed as inconclusive are left out. Where a structure was tested more than once in an assay, its records may differ in their call. Values without a mark were called inactive. Calls of active or inactive are those of the source. Calls come from the whole dose curve; as a rule, active = well fitted curve in the direction sought with a large enough effect; inconclusive = small, poorly fitted or top-dose-only effect, or another doubt; inactive = no such curve, though single readings can be large; an effect the other way counts as inactive or inconclusive.

The subject of one assay is TAB109. The assay can be described thus: qHTS profiling for inhibitors of Plasmodium falciparum proliferation (AID 504749).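 Note: 0% = DMSO vehicle and full inhibition = artemisinin control; nearly all actives have a fitted effect of over 60% in size.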 The following applies: P. falciparum in erythrocytes, SYBR Green DNA, 72 h; series mostly up to 28.7 µM. Put shortly:
(§1)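 P. falciparum-infected erythrocytes (0.3% parasitemia, 2.5% hematocrit) incubated with compound 72 h at 37 C, 5% CO2. Parasite DNA detected by SYBR Green after lysis, overnight at room temperature; normalised to 0.29 uM artemisinin and DMSO.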

In the next assay the test system is TAB113. The assay is described as above. Particulars: P. falciparum in erythrocytes, SYBR Green DNA, 72 h; series mostly up to 28.7 µM. In a few lines: as §1
The next assay relates to TAB165. The description is as above. The following applies: P. falciparum in erythrocytes, SYBR Green DNA, 72 h; series mostly up to 28.7 µM. In a few lines: as §1
The subject of another assay is W2. Described as above. The following applies: P. falciparum in erythrocytes, SYBR Green DNA, 72 h; series mostly up to 28.7 µM. Put shortly:
as §1

The subject of assay [1] is CRL-7250. The assay can be described thus: Cytotoxic Profiling of Annotated Libraries Using Quantitative High-Throughput Screening (AID 1296008). For max response: % is set by controls: 0 for no effect and ±100 for the full control effect. Note: nearly all actives have a fitted effect of over 60% in size. Note: potency is the fitted concentration of half-maximal effect. Particulars: Five cell lines viability, CellTiter-Glo ATP luminescence, 48-72 h; max response: active compounds read low. Put shortly: (§2)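 Cells exposed to compounds for 48 or 72 hr at 37 degrees Celsius. Viability read as ATP-coupled luminescence with CellTiter-Glo after 10 min at room temperature.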

A further assay concerns HEK293. The assay is described as above. Particulars: Five cell lines viability, CellTiter-Glo ATP luminescence, 48-72 h; max response: active compounds read low. Put shortly:
as §2
For orientation: ATP-based viability assays read luminescence as a measure of living cells.

For assay [2], the system named is HaCat. Described as above. The following applies: Five cell lines viability, CellTiter-Glo ATP luminescence, 48-72 h; max response: active compounds read low. In a few lines:
as §2

The subject of the next assay is KB-3-1. The description is as above. The following applies: Five cell lines viability, CellTiter-Glo ATP luminescence, 48-72 h; max response: active compounds read low. In a few lines: as §2
For assay [3], the system named is NIH3T3. Described as above. The following applies: Five cell lines viability, CellTiter-Glo ATP luminescence, 48-72 h; max response: active compounds read low. Put shortly: as §2
Assay [4] concerns CRL-7250. The assay can be described thus: qHTS assay to identify novel small-molecules to repurpose for Merkel cell carcinoma treatment (AID 1296009). Note: nearly all actives have a fitted effect of over 60% in size. Note: potency is the fitted concentration of half-maximal effect. The following applies: MCC and control cell lines, CellTiter-Glo viability, 72 h; series mostly up to 44.8 µM. In a few lines: (§3)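 Cells were treated for 72 hr at 37 degree celsius with compounds in 8- or 11-point dose response. Viability was read by CellTiter-Glo luminescence, normalized to no-cell (cytotoxicity) and DMSO controls.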
A general note: qHTS replaces the single test concentration by a dilution series.

The subject of assay [5] is HACAT. The description is as above. The following applies: MCC and control cell lines, CellTiter-Glo viability, 72 h; at 44.8 µM (top of the series) unless noted. Put shortly:
as §3

In a further assay the test system is HEK293T. Described as above. Particulars: MCC and control cell lines, CellTiter-Glo viability, 72 h; at 44.8 µM (top of the series). In a few lines: as §3
The next assay has as its system MCC-13. Described as above. Particulars: MCC and control cell lines, CellTiter-Glo viability, 72 h; series mostly up to 46 µM. In a few lines: as §3
The test system of another assay is MKL-1. The description is as above. Particulars: MCC and control cell lines, CellTiter-Glo viability, 72 h; series mostly up to 46 µM. Put shortly: as §3
A further assay has as its system MKL-2. The assay is described as above. Particulars: MCC and control cell lines, CellTiter-Glo viability, 72 h; series mostly up to 46 µM. Put shortly: as §3
The test system of a further assay is UISO. The assay is described as above. Particulars: MCC and control cell lines, CellTiter-Glo viability, 72 h; series mostly up to 46 µM. In a few lines: as §3
In another assay the test system is WaGa. Described as above. The following applies: MCC and control cell lines, CellTiter-Glo viability, 72 h; series mostly up to 46 µM. Put shortly:
as §3

A further assay concerns C33A. The assay can be described thus: Primary qHTS to identify gynecologic anti-cancer compounds using libraries of approved drugs and bioactive compounds (AID 1345084). Note: % is set by controls: 0 for no effect and ±100 for the full control effect; nearly all actives have a fitted effect of over 55% in size. Particulars: Gynecologic cancer cell panel viability, ATPlite luminescence, 48 h; series mostly up to 57.5 µM. Put shortly: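 Luminescence from the ATPlite ATP-monitoring reagent indicates viable cell number; lower signal means cytotoxicity. Cells received compound 16 h after seeding and were exposed for 48 h across five concentrations.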

In another assay the test system is MCC-26. The assay can be described thus: qHTS assay to identify novel small-molecules to repurpose for Merkel cell carcinoma treatment (AID 1296009). Note: nearly all actives have a fitted effect of over 60% in size. Note: potency is the fitted concentration of half-maximal effect. Particulars: MCC and control cell lines, CellTiter-Glo viability, 72 h; series mostly up to 46 µM. Put shortly: as §3
Assay [6] has as its system NIH3T3. The description is as above. The following applies: MCC and control cell lines, CellTiter-Glo viability, 72 h; at 44.8 µM (top of the series) unless noted. Put shortly:
as §3

For the molecule `CN1CCN(C(=O)O[C@H]2c3nccnc3C(=O)N2c2ccc(Cl)cn2)CC1`, the Potency entry in the assay on TAB109, with TAB113, with TAB165, with W2, with MCC-13 and in the assay on MKL-1 was “inactive” in each case. In addition, the Potency entry with MKL-2, in the assay with UISO, in the assay with WaGa and in the assay on C33A was “inactive” in each case. For the same molecule, the call in the assay on CRL-7250 [1], with HEK293, in the assay on HaCat [2], in the assay with CRL-7250 [4], in the assay on HACAT [5] and in the assay with HEK293T was inactive. Moreover, the max response is 3.04% in the assay with HEK293; -17.1% in the assay with HaCat [2]; 4.48% in the assay with KB-3-1; -1.04% and -0.741% with NIH3T3 [3].

For `CC(C)(C)CC(C)(C)c1ccc(O)cc1`, the Potency entry in the assay on TAB109, in the assay with TAB113, in the assay with TAB165, in the assay with MCC-13, in the assay with MCC-26 and in the assay on UISO was “inactive” throughout. In the assay on C33A, the Potency result was “inactive”. The Potency in the assay with CRL-7250 [1] was 38.6 µM (active); in the assay on MKL-2 it was 24.3 µM (active); in the assay with WaGa, 34.4 µM (active). In addition, the max response in the assay on CRL-7250 [1] was -2.09%; in the assay with HaCat [2] it was -11.5%; in the assay on KB-3-1 it was 33.4% and 13.2%. Also, the call in the assay with NIH3T3 [3] and in the assay on NIH3T3 [6] was inactive.

`CN1C(=S)CN=C(c2ccccc2)c2cc(Cl)ccc21`: the Potency result in the assay on TAB109, in the assay with TAB113, in the assay with TAB165, in the assay on W2, in the assay on MCC-13 and with MCC-26 was “inactive” throughout. The Potency result with MKL-1, with MKL-2, with UISO, in the assay with WaGa and in the assay with C33A was “inactive” each time. Also, the molecule was called inactive with CRL-7250 [1], in the assay on HaCat [2], in the assay on NIH3T3 [3], with CRL-7250 [4], in the assay with HACAT [5] and in the assay on NIH3T3 [6]. The results for the max response in the assay on HEK293 and in the assay with KB-3-1 were -23.9% and 4.4%, respectively.

In the case of `CCC(=O)C(CC(C)N(C)C)(c1ccccc1)c1ccccc1` (configuration not stated), the max response is -4.65% in the assay on CRL-7250 [1], -25% in the assay on KB-3-1 and -1.89% in the assay on NIH3T3 [3]. The Potency in the assay with HEK293 was 30.9 µM (active). In addition, the result in the assay with HaCat [2] was inactive. Moreover, the outcome in the assay with HACAT [5] was “inactive [at 92 µM]”. Further, the Potency result in the assay on MCC-13 and in the assay with C33A was “inactive” throughout.

Regarding `NN=C(N)N`, the Potency result in the assay with TAB109, in the assay with TAB113, in the assay with TAB165, in the assay with W2, in the assay with MCC-13 and in the assay with MKL-1 was “inactive” in each case. In addition, the Potency result in the assay with MKL-2, with UISO, in the assay with WaGa and in the assay on C33A was “inactive” each time. Moreover, the call in the assay on CRL-7250 [1] and in the assay with CRL-7250 [4] was inactive. For the same molecule, the max response is -4.43% in the assay on HEK293, -1.38% with HaCat [2], 8.75% in the assay on KB-3-1 and -4.47% with NIH3T3 [3].

As to `NCC1(CC(=O)O)CCCCC1`, the Potency entry in the assay on TAB109, in the assay on TAB113, in the assay on TAB165, in the assay with W2, in the assay on MCC-13 and with MCC-26 was “inactive” in each case. The Potency entry in the assay on MKL-1, in the assay with MKL-2, in the assay with UISO, in the assay on WaGa and in the assay with C33A was “inactive” throughout. The max response is -5.5% and -5.6% with CRL-7250 [1]; 4.46% in the assay with HEK293; -11.6% and 17.1% with KB-3-1; -2.27% and -4.04% with NIH3T3 [3]. In addition, the result in the assay with HEK293, in the assay with HaCat [2], in the assay on HACAT [5] and in the assay on HEK293T was inactive.
